Records with an inconclusive call do not appear. Where a call stands in place of a potency, no number is given. The source made the active and inactive calls. The call rests on the fitted dose curve; in most records, active means well fitted inhibition curve with a large enough effect; inconclusive means small, poorly fitted or top-dose-only effect; inactive means no such curve, though single readings can be large or run the other way.
How the values were obtained:
[1] = test system: Zika virus NS2B-NS3 protease (unlinked complex); test: Primary screen GU Rhodamine qHTS for Zika virus inhibitors: Unlinked NS2B-NS3 protease assay (AID 1347159); details: Recombinant ZIKV NS2B-NS3 protease, Rhodamine110 substrate fluorescence; series mostly up to 107 µM; further: nearly all actives have a fitted effect of over 60% in size
Summary of the method: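 In dose–response format, inhibition of unlinked protease (25 nM) was measured with 1.5 microM bis-peptide Rhodamine110 substrate. Aprotinin served as the intraplate control.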

[2] = test system: Zika virus NS2B-NS3 protease (linked construct); test: Primary screen NINDS Rhodamine qHTS for Zika virus inhibitors (AID 1347160); details: purified NS2B-NS3 protease, Rhodamine110 substrate fluorescence; series mostly up to 57.1 µM; further: nearly all actives have a fitted effect of over 55% in size
Summary of the method: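 Each compound, titrated, sat 15 min with 25 nM linked protease before 1.5 microM Rhodamine110 substrate went in. Fluorescence gain over the next 15 min, in pH 8.0 Tris with Tween 20, gave Hill-fitted curves.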

Structure (SMILES)	Potency [1]	Potency [2]
Cn1ncnc1[C@@H]1c2n[nH]c(=O)c3cc(F)cc(c23)N[C@H]1c1ccc(F)cc1	inactive	inactive
COc1ccccc1S(=O)(=O)Nc1ccc2c(c1)CN(C)C(=O)N2	inactive	inactive
COc1cc(NC(=O)c2cccc(-n3cc(NC(=O)Nc4cccc(C)c4)cn3)c2)cc(OC)c1OC	inactive	inactive
C=CCC1=C[C@]2(OC)[C@H](C)[C@@H](c3ccc4c(c3)OCO4)O[C@]2(OC)CC1=O	inactive	inactive
CN[C@@H]1[C@H](O[C@H]2[C@H](O[C@@H]3[C@@H](O)[C@H](O)[C@@H](N=C(N)N)[C@H](O)[C@H]3N=C(N)N)O[C@@H](C)[C@]2(O)CO)O[C@@H](CO)[C@H](O)[C@H]1O	inactive	inactive
COCCCNC(=O)c1ccc(Cn2c(=O)c3ccccc3n(Cc3ccc(C(C)C)cc3)c2=O)cc1	inactive	inactive
Cc1cc(-c2cc(OC(=O)c3ccccc3)ccc2Cl)cc2nnc(Nc3ccc(OCCN4CCCC4)cc3)nc12	inactive	inactive
CC(=O)NC[C@H]1CN(c2ccc(N3CCSCC3)c(F)c2)C(=O)O1	inactive	inactive
CC#CC(=O)Nc1ccc2ncnc(Nc3cccc(Br)c3)c2c1	inactive	inactive
C=C[C@]1(C)C[C@H](O)[C@H]2C(=C)C(=O)O[C@@H]2[C@H]1C(=C)CO	inactive	inactive
CC(C)=C1C[C@@]2(C)C(=CC1=O)CC[C@@H](OC(=O)/C(C)=C/CO)[C@@H]2C	inactive	inactive
O=C(Nc1ccc(Cl)cc1)c1ccccc1NCc1ccncc1	inactive	inactive
COc1cccc(-c2cn(-c3ccc(CCN4CCC(O)CC4)cc3)c3ncnc(N)c23)c1	inactive	inactive

— PubChem BioAssay (NCATS)
